Reference: PubChem BioAssay (NCATS)
Results filed as inconclusive are left out. Activity calls are given as the source filed them. Unless noted, the call rests on the fitted dose curve; in most records, active means well fitted curve in the direction sought with a large enough effect; inconclusive means small, poorly fitted or top-dose-only effect, or another doubt; inactive means no such curve, though single readings can be large; an effect the other way counts as inactive or inconclusive.

Tests used:
[1] = biological target: ATP-dependent 6-phosphofructokinase (Trypanosoma brucei brucei) (UniProt O15648); assay: qHTS Assay to Find Inhibitors of T. brucei phosphofructokinase: hit validation (AID 492961);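 further: luminescence reports ADP formed as PFK phosphorylates fructose-6-phosphate with ATP; series mostly up to about 51 µM; on the % scale 0 is the no-effect control and ±100 the full control effect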
Sequence of ATP-dependent 6-phosphofructokinase (Trypanosoma brucei brucei) (O15648 whole entry, looked up): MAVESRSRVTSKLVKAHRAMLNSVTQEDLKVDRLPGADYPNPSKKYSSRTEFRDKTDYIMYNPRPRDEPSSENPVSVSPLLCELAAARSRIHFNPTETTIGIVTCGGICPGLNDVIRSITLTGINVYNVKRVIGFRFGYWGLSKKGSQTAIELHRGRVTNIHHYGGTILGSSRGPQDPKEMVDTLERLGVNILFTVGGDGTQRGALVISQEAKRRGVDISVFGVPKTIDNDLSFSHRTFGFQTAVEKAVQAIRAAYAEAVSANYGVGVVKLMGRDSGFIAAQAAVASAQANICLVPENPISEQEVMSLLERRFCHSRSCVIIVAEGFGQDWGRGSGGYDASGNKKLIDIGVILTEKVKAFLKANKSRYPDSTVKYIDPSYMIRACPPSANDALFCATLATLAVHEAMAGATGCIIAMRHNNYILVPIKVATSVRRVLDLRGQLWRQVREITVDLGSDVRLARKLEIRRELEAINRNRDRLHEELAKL
Outline: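 Inhibition of parasite PFK is measured as reduced ADP formation, quantified via luciferase after ATP depletion. Assay used 0.1 mM ATP, 0.5 mM F6P, 1.25 nM enzyme, 45 min incubation.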

[2] = biological target: M-phase phosphoprotein 8 (Homo sapiens) (UniProt Q99549); assay: qHTS Validation Assay for Inhibitors for MPP8 Chromodomain Interactions with Methylated Histone Tails (AID 488949); further: nearly all actives have a fitted effect of over 55% in size; further: potency means the concentration at half of the fitted maximal effect
Sequence of M-phase phosphoprotein 8 (Homo sapiens) (Q99549 whole entry, looked up): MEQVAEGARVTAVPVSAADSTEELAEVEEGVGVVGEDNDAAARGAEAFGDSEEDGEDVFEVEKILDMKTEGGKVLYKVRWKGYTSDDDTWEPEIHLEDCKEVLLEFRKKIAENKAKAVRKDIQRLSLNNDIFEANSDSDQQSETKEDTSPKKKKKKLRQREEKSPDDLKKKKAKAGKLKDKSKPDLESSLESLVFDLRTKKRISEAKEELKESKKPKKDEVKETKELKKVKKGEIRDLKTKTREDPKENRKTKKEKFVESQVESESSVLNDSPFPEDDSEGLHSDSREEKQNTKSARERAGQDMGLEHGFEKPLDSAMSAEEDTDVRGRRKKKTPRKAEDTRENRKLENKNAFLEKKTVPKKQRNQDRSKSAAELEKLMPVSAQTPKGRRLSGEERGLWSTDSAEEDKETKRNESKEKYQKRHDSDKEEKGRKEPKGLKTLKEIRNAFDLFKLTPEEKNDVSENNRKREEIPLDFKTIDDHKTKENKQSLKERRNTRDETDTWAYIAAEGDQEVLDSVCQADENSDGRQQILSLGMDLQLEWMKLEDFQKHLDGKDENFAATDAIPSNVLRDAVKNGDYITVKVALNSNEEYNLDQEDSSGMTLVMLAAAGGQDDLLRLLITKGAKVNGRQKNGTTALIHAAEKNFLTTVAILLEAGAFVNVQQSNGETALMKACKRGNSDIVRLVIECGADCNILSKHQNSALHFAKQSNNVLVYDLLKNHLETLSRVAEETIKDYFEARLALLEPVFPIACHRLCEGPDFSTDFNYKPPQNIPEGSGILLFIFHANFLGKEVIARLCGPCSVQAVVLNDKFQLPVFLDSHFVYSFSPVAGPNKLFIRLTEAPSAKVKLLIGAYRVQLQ
Outline: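 50 nM MPP8 + 50 nM b-H3K9me3 peptide, PBS pH 7.4/0.01% Tween-20, 30 min RT; + cpd 30 min RT; + AlphaScreen donor/Ni-chelate acceptor beads 10 ug/mL final, 30 min dark; luminescence read.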

[3] = biological target: Chromobox protein homolog 1 (Homo sapiens) (UniProt P83916); assay: qHTS Validation Assay for Inhibitors of HP1-beta Chromodomain Interactions with Methylated Histone Tails (AID 488953); further: nearly all actives have a fitted effect of over 50% in size; further: potency means the concentration at half of the fitted maximal effect
Sequence of Chromobox protein homolog 1 (Homo sapiens) (P83916 whole entry, looked up): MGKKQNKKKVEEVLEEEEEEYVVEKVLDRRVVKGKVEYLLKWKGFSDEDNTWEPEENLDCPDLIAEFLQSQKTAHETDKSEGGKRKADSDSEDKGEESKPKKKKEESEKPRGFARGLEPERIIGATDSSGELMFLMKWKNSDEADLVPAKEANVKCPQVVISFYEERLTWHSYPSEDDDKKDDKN
Outline: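 HP1-beta (50 nM) was preincubated 30 min at room temperature with biotinylated H3(1-18)K9me3 peptide (50 nM) in PBS pH 7.4, 0.01% Tween-20, then with compounds 30 min. AlphaScreen signal was read after streptavidin donor/nickel chelate acceptor beads (10 ug/mL final).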

[4] = biological target: Methanococcus maripaludis chaperonin (MmCpn) (UniProt Q6LX38); assay: High-Throughput Screening for Modulators of Cytosolic Chaperonin Activity: MmCpn Primary Screen (AID 488978);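 further: 50 nM MmCpn enzyme hydrolysing 30 µM ATP at 37 °C; 0% is about no effect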
Sequence of Methanococcus maripaludis chaperonin (MmCpn) (Q6LX38 1-543): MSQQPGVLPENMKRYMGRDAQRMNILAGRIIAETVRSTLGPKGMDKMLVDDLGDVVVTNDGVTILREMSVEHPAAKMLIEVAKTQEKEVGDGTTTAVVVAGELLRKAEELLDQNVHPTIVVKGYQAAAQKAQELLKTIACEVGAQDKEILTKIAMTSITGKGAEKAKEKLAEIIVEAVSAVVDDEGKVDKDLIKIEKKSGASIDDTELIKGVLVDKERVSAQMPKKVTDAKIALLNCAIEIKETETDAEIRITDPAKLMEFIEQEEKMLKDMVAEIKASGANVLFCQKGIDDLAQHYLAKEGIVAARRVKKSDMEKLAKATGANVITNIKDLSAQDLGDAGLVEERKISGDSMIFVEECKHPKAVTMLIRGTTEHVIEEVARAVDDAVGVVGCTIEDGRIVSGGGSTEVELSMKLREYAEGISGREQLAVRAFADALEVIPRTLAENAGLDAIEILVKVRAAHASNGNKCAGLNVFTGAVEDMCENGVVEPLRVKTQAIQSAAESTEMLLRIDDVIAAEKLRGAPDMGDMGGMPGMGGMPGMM
Outline: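 Steps: chaperonin 50 nM final; add compound, 5 min RT; start with ATP, 30 uM final; hold 10 min at 37C; add ADP Transcreener HTRF reagent, 5 min; read ex 320, em 590 and 665 nm.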

[5] = biological target: Transient receptor potential cation channel subfamily V member 1 (Homo sapiens) (UniProt Q8NER1); assay: HTS Assay for Compounds that Act as Enhancers of the Vanilloid Receptor 1 (AID 488979); further: 0% is about no effect
Outline: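 TRPV1 cells loaded with Fluo-8 calcium dye; compound added and Ca2+ signal (ex 480/em 520 nm) followed 3 min, then capsaicin at EC20 added and read 2 more min to detect enhancement.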

[6] = biological target: Thyrotropin receptor (Homo sapiens) (UniProt P16473); assay: qHTS Assay for Antagonists of the Thyroid Stimulating Hormone Receptor (AID 488980); further: series mostly up to about 58 µM; 0% is about no effect
Outline: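 Readout is cAMP by HTRF competition between cellular cAMP and cAMP-d2 for a cryptate-labelled antibody. Antagonism was assessed in TSHR-transfected HEK293 cells stimulated with 4 nM TSH (EC80, final) in the presence of RO 20-1724.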

[7] = biological target: D(1A) dopamine receptor (Homo sapiens) (UniProt P21728); assay: HTS Assay for Allosteric Agonists of the Human D1 Dopamine Receptor: Primary Screen for Agonists (AID 488981); further: 0% is about no effect
Sequence of D(1A) dopamine receptor (Homo sapiens) (P21728 whole entry, looked up): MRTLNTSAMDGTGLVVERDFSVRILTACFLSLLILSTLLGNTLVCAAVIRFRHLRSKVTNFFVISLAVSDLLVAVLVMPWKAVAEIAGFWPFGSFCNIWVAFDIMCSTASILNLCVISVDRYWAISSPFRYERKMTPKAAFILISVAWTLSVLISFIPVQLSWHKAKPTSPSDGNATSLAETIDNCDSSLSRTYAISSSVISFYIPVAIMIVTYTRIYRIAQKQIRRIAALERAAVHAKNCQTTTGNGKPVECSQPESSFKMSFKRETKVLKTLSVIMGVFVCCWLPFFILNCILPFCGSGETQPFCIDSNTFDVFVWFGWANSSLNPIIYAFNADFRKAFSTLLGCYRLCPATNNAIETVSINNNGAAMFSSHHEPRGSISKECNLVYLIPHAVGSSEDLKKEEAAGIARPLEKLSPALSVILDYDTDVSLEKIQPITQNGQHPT
Outline: (§1)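 Tetracycline-induced HEK293 Trex D1 cells with forced coupling to calcium, loaded with no-wash calcium dye; kinetic fluorescence read 180 s after compound addition for agonism, then a further 180 s after an EC20 dopamine challenge for potentiation.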

[8] = biological target: D(1A) dopamine receptor (Homo sapiens) (UniProt P21728); assay: HTS Assay for Allosteric Agonists of the Human D1 Dopamine Receptor: Primary Screen for Potentiators (AID 488982); further: 0% is about no effect
Outline: as §1

[9] = biological target: D(1A) dopamine receptor (Homo sapiens) (UniProt P21728); assay: HTS Assay for Allosteric Agonists of the Human D1 Dopamine Receptor: Primary Screen for Antagonists (AID 488983);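 further: calcium flux response to an EC80 dopamine challenge measured with no-wash dye; on the % scale 0 is the no-effect control and ±100 the full control effect; nearly all actives have a fitted effect of over 65% in size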
Outline: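 Tetracycline-induced HEK293 T-REx cells expressing force-coupled D1 were plated overnight at 30 C, dye-loaded for calcium, and read kinetically. Compounds were pinned in, then an EC80 dopamine challenge followed after 180 s to reveal antagonism.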

[10] = biological target: ATPase family AAA domain-containing protein 5 (Homo sapiens) (UniProt Q96QE3); assay: Validation screen for small molecules that inhibit ELG1-dependent DNA repair in human embryonic kidney (HEK293T) cells expressing luciferase-tagged ELG1 (AID 493107);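 further: cells co-treated with the DNA-damaging agent 5-fluorouridine alongside compound; series mostly up to about 46 µM; on the % scale 0 is the no-effect control and ±100 the full control effect; inhibitors lower the ELG1-luciferase luminescence signal; nearly all actives have a fitted effect of over 70% in size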
Outline: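 HEK293T cells expressing luciferase-tagged ELG1 were co-treated with 5-fluorouridine and compound or DMSO for 16 hr at 37 °C, 5% CO2. Luciferase activity was then read with ONE-Glo after 30 min at room temperature; suppressed signal indicates blocked ELG1 function.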

[11] = biological target: Thyrotropin-releasing hormone receptor (Homo sapiens) (UniProt P34981); assay: qHTS for Small Molecule Agonists and Allosteric Enhancers of Human TRH Receptor: Validation Screen for Agonists (AID 493127;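 active means calcium activation more than 3 SD above the typical response in the agonist read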;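 further: intracellular calcium rise by fluo-8 fluorescence before TRH EC20 addition; 0% is about no effect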); conditions: TRH receptor agonist cell assay; at 2 µM; stronger effect = higher value
Sequence of Thyrotropin-releasing hormone receptor (Homo sapiens) (P34981 whole entry, looked up): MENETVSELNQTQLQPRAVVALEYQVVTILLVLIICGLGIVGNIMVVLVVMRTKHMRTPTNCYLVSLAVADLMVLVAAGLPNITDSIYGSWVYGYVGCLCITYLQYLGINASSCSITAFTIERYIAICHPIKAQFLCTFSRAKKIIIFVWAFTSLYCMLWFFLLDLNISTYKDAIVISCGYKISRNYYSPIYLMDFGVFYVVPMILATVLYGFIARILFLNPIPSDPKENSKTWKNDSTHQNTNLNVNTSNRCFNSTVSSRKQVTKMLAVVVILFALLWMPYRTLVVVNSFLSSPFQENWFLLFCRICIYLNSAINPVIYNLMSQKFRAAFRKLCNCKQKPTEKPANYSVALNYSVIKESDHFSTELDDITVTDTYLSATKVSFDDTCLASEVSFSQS
Outline: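 TRHR-expressing cells were plated overnight in serum-containing medium, then loaded with fluo-8 calcium dye at room temperature for 30 min–1.5 h. After a 10 s baseline, compound was pin-transferred and calcium fluorescence (ex 480/em 530) read kinetically for agonist response.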

[12] = Nrf2 qHTS screen for inhibitors: Validation (AID 493153; active means well fitted inhibition curve with a large enough effect in the main read-out, with a control signal flat, not every such curve was filed as active); conditions: Potency: luciferase luminescence; viability change: measured here: cytotoxicity max response
Outline: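 A549 cells carrying an ARE-driven firefly luciferase reporter, in 5% FBS OPTI-MEM, were treated with compounds in concentration-response for 18-24 h at 37°C. Viability was read by CellTiter-Fluor fluorescence, then Nrf2 activity by luciferase luminescence.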

[13] = qHTS for Inhibitors of Cell Surface uPA Generation: Validation Assay (AID 493164);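 further: RAW 264.7 macrophage cells exposed to compound for 18 h; 0% is about no effect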
Outline: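 RAW 264.7, 4000 cells/well, o/n plating; cpd 7-pt 1:5 dilution 2.45 nM–38.3 uM final; 18 h, 37 C/5% CO2; ATP-Lite, 5 s luminescence exposure.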

[14] = biological target: Galactokinase (Homo sapiens) (UniProt P51570); assay: qHTS Validation Assay for Inhibitors of Human Galactokinase (GALK) (AID 493189); further: 0% is about no effect
Outline: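 5 nM GALK / 100 uM galactose / 35 uM ATP, 20 mM HEPES pH8.0, 5 mM MgCl2, 60 mM NaCl, 1 mM DTT, 0.01% BSA (final). RT 1 h; Kinase-Glo Plus luminescence.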

[15] = Validation screen for small molecules that induce DNA re-replication in SW480 colon adenocarcinoma cells (AID 504364); further: 0% is about no effect
Outline: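 SW480 cells seeded at 250 per well were exposed to compound or DMSO for 48 hr at 37 C, 5% CO2, then stained with Hoechst for 40 min. DNA content per nucleus was imaged (405 nm ex, 500-530 nm em).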

[16] = biological target: Peptidyl-prolyl cis-trans isomerase NIMA-interacting 1 (Homo sapiens) (UniProt Q13526); assay: qHTS Validation Assay to Find Inhibitors of Pin1 (AID 504536; active means well fitted inhibition curve with a large enough effect in the polarisation, with a control signal flat, not every such curve was filed as active; the % refers to the polarisation;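 further: 0% = full Pin1 enzyme wells and -100% = no-enzyme wells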)
Sequence of Peptidyl-prolyl cis-trans isomerase NIMA-interacting 1 (Homo sapiens) (Q13526 whole entry, looked up): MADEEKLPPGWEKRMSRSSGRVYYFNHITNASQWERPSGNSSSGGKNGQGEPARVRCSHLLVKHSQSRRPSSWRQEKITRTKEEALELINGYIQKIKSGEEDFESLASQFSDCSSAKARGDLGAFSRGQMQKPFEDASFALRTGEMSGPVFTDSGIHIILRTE
Outline: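 Fluorescence polarization competition: compounds (titration) displace HiFluor-488-labeled Pin1-1b peptide from Pin1 (0.3 uM final) in pH 7.5 HEPES buffer with DTT, 10 min at room temperature; %Activity normalized to no-enzyme wells, curves fitted.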

[17] = biological target: Phosphoglycerate kinase, glycosomal (Trypanosoma brucei brucei) (UniProt P07378); assay: qHTS Validation Assay to Find Inhibitors of Phosphoglycerate Kinase (AID 504547); further: potency means the concentration at half of the fitted maximal effect
Sequence of Phosphoglycerate kinase, glycosomal (Trypanosoma brucei brucei) (P07378 whole entry, looked up): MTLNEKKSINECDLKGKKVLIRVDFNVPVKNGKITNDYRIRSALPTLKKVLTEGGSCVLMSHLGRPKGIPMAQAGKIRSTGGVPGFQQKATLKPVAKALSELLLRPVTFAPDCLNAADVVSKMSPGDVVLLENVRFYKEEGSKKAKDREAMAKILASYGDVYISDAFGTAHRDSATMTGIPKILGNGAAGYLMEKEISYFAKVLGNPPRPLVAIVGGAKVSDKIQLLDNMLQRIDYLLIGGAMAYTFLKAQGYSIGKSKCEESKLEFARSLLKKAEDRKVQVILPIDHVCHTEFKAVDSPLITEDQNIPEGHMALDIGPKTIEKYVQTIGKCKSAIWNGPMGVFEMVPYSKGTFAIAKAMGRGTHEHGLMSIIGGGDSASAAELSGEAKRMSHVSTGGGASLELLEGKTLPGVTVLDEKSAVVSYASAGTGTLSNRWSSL
Outline: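 PGK activity was coupled to GAPDH (100nM final), which generates the unstable substrate 1,3-bisphosphoglycerate in-well. Reactions ran 60 minutes at room temperature in 100mM TEA pH 7.6, 5mM MgCl2, 0.01% Tween-20, then Kinase-Glo Plus luminescence was read.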

[18] = biological target: phosphoglycerate mutase (Leishmania major) (UniProt Q4Q090); assay: qHTS Validation Assay to Find Inhibitors of Phosphoglycerate Mutase (AID 504548); further: series mostly up to about 58 µM; on the % scale 0 is the no-effect control and ±100 the full control effect
Sequence of phosphoglycerate mutase (Leishmania major) (Q4Q090 1-553): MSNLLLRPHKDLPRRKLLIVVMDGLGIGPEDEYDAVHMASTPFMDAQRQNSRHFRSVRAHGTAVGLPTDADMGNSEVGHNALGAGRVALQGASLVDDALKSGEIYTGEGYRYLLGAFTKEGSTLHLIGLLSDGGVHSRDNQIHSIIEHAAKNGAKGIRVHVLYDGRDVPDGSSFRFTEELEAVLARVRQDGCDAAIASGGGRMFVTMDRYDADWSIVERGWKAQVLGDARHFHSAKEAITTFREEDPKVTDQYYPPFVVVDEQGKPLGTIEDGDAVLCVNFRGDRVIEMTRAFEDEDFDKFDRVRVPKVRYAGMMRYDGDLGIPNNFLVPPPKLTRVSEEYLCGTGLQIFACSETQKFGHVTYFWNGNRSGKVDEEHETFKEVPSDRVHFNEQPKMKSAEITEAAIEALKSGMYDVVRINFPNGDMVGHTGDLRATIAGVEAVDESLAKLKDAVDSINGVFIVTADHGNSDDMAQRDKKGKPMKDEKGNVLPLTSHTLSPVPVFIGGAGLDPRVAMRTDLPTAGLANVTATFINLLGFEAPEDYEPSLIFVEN
Outline: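 Lm PGAM at 1.25 nM final with substrate in 100 mM TEA pH 7.6, 5 mM MgCl2, 0.01% Tween-20; 45 min at room temperature. Kinase-GloPlus added, 10 min, end-point luminescence read.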

[19] = biological target: Ubiquitin carboxyl-terminal hydrolase 1 (Homo sapiens) (UniProt O94782); assay: Inhibitors of USP1/UAF1: Pilot qHTS (AID 504865);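 further: rhodamine fluorescence freed from ubiquitin-rhodamine substrate followed over time; top concentration of the series differs between compounds; on the % scale 0 is the no-effect control and ±100 the full control effect; nearly all actives have a fitted effect of over 35% in size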
Sequence of Ubiquitin carboxyl-terminal hydrolase 1 (Homo sapiens) (O94782 whole entry, looked up): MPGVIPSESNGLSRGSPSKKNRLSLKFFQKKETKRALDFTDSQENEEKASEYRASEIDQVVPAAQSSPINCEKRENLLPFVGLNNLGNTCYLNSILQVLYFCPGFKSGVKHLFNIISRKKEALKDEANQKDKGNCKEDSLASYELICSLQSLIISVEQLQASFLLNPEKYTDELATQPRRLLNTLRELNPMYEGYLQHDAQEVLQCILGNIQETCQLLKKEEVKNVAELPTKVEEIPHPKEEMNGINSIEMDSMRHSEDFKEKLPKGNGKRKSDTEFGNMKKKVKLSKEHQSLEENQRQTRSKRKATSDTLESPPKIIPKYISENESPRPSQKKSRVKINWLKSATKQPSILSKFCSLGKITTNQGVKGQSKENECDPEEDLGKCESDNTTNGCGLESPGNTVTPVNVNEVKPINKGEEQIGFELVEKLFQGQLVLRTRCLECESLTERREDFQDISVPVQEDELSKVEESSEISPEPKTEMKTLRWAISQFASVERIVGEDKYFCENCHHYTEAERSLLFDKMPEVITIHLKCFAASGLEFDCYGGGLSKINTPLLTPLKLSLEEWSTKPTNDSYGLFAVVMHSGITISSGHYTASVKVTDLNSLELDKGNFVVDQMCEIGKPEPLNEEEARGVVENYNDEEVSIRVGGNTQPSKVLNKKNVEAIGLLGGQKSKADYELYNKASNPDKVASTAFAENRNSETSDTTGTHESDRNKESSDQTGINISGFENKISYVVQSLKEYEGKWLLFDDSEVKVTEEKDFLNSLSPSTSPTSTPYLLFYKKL
Outline: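 In 50mM HEPES pH 7.8 containing 0.5mM EDTA, 1mM TCEP, 0.1 mg/ml BSA and 0.01% Tween-20, 1nM USP1/UAF1 is exposed to compound for 15 min, then Ub-Rho (150nM final) is added and fluorescence is read over time.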

CCOC(=O)c1ccc(C#Cc2ccc3c(c2)C(C)(C)CCS3)nc1
inactive: Potency [1]

NC(=O)c1cccc(N)c1
9.41%: viability change [12]
inactive: Potency [2] | Potency [3] | outcome [4] | outcome [5] | outcome [6] | outcome [7] | outcome [8] | outcome [9] | Potency [10] | activation [11] 1.12% | Potency [12] | outcome [13] | outcome [14] | outcome [15] | outcome [16] | Potency [17] | outcome [18] | Potency [19]

N[C@@H](Cc1ccc(O)c(O)c1)C(=O)O
inactive: outcome [4] | outcome [7] | outcome [8] | outcome [9] | Potency [10] | Potency [12] | outcome [13] | outcome [18] | Potency [19]
active: Potency [2] 7.52 µM | Potency [3] 31.6 µM | Potency [17] 9.53 µM
-3.54%: viability change [12]

COc1cc(NCc2ccc3nc(N)nc(N)c3c2C)cc(OC)c1OC
inactive: Potency [1]

NC(=O)c1ccc2[nH]ccc2c1
inactive: Potency [2] | Potency [3] | outcome [4] | outcome [7] | outcome [8] | outcome [9] | Potency [12] | outcome [13] | outcome [16] | Potency [17] | outcome [18] | Potency [19]
-7.5%: viability change [12]

CC(C)(C)NC(=O)[C@H]1CC[C@H]2[C@@H]3CC[C@H]4NC(=O)C=C[C@]4(C)[C@H]3CC[C@]12C
inactive: Potency [2] | outcome [5] | activation [11] 0.688% | outcome [14] | outcome [15]

O=C(O)C1CCCN(CCC=C(c2ccccc2)c2ccccc2)C1 (stereo not drawn)
inactive: Potency [2] | Potency [3] | outcome [4] | outcome [5] | outcome [6] | outcome [7] | outcome [8] | outcome [9] | Potency [10] | activation [11] 0.875% | Potency [12] | outcome [13] | outcome [14] | outcome [15] | outcome [16] | Potency [17] | outcome [18] | Potency [19]
-7.12%: viability change [12]

C[C@@H](NCCCc1cccc(C(F)(F)F)c1)c1cccc2ccccc12
inactive: Potency [1]

CC1=C(C(=O)O)N2C(=O)[C@@H](NC(=O)C(N)c3ccccc3)[C@H]2SC1 (stereo partly drawn)
inactive: Potency [3] | outcome [4] | outcome [5] | outcome [7] | outcome [8] | outcome [9] | Potency [10] | activation [11] 0% | Potency [12] | outcome [13] | outcome [14] | outcome [15] | Potency [17] | outcome [18] | Potency [19]
3.05%: viability change [12]
